Data from PubChem BioAssay (NCI).
About 79,000 compounds went through this panel and 15% of them were active in at least one assay; those are over-represented in the sample as a whole. Values without a mark were called inactive. Active and inactive are the calls of the source. No stated cut-off is given here; in the data, active means growth inhibition above about 70%; inactive means the rest.

How the values were obtained:
[1] = NCI Yeast Anticancer Drug Screen. Data for the rad50 strain (AID 155);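 further: 0% = growth of vehicle-only cultures of the same strain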; conditions: S. cerevisiae rad50 strain growth inhibition, stronger effect = higher value
In short: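 Growth of the mutant yeast was measured after compound exposure and referenced to vehicle-treated cultures.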

[2] = NCI Yeast Anticancer Drug Screen. Data for the mec2-1 strain (AID 157); conditions: S. cerevisiae mec2-1 strain, stronger effect = higher value
In short: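 Test agents were screened against the mec2-1 yeast strain, with defined DNA repair or cell cycle alteration. Growth was scored as inhibition against vehicle-only controls.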

[3] = NCI Yeast Anticancer Drug Screen. Data for the sgs1 mgt1 strain (AID 161);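 further: 0% = growth of cultures given vehicle only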; conditions: S. cerevisiae sgs1 mgt1 strain, stronger effect = higher value
In short: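 Inhibition of yeast growth, normalised to vehicle-treated controls, is reported for a strain bearing genetic alterations in DNA damage repair.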

[4] = NCI Yeast Anticancer Drug Screen. Data for the cln2 rad14 strain (AID 165);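 further: 0% = growth equal to vehicle treated cultures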; conditions: S. cerevisiae cln2 rad14 strain, stronger effect = higher value
In short: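 Growth of compound-exposed yeast (cln2 rad14 genotype) measured and expressed as inhibition relative to vehicle.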

[5] = NCI Yeast Anticancer Drug Screen. Data for the bub3 strain (AID 167); conditions: S. cerevisiae bub3 mutant strain, stronger effect = higher value
In short: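 Whole-cell yeast assay. The mutant strain was incubated with compounds, and growth inhibition was determined by comparison with vehicle-treated cells.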

[6] = NCI Yeast Anticancer Drug Screen. Data for the mlh1 rad18 strain (AID 175); conditions: S. cerevisiae mlh1 rad18 strain growth inhibition, stronger effect = higher value
In short: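 In this whole-cell yeast screen, a strain with altered DNA damage repair is challenged with compound, and its growth is measured against matched vehicle-treated controls.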

[7] = at 5.0 µM (retest, dose inferred, filed as 0.5)
[8] = at 50.0 µM (retest, dose inferred, filed as 5.0)

| Compound | growth inhibition [1, 7] | growth inhibition [1, 8] | growth inhibition ([1]; at 50.0 µM) | growth inhibition [2, 7] | growth inhibition [2, 8] | growth inhibition ([2]; at 50.0 µM) | growth inhibition [3, 7] | growth inhibition [3, 8] | growth inhibition ([3]; at 50.0 µM) | growth inhibition [4, 7] | growth inhibition [4, 8] | growth inhibition ([4]; at 50.0 µM) | growth inhibition [5, 7] | growth inhibition [5, 8] | growth inhibition ([5]; at 50.0 µM) | growth inhibition [6, 7] | growth inhibition [6, 8] | growth inhibition ([6]; at 50.0 µM) |
| --- | --- | --- | --- | --- | --- | --- | --- | --- | --- | --- | --- | --- | --- | --- | --- | --- | --- | --- |
| CNc1c(C(=O)Nc2ccccc2)c(=O)n(C)c(=O)n1C | 99% (active) | 99% (active) | 62.9% | 100% (active) | 99% (active) | 81% (active) | 99% (active) | 99% (active) | 32.8% | 99% (active) | 99% (active) | 2.3% | 99% (active) | 99% (active) | 90.8% (active) | 99% (active) | 99% (active) | 74.5% (active) |
| NC(=O)N/N=C/c1ccc(Cl)s1 | 4% | 42% | 94.4% (active) | 4% | 21% | 59% | 2% | 31% | 88.8% (active) | -1% | 10% | 52.5% | 3% | 35% | 82.5% (active) | 1% | 31% | 89.2% (active) |
| COC(=O)C1=Cc2cc3c(cc2[C@H](c2ccc4c(c2)OCO4)C1C(=O)OC)OCO3 (stereo partly drawn) | 2% | 26% | 48.6% | -5% | 20% | 33.9% | 3% | 40% | 47.5% | 0% | 40% | 37% | 26% | 70% (active) | 71.4% (active) | 2% | 23% | 56.8% |
| CCCC/C=C1/CCC(CN(C)C)C1=O (stereo not drawn) | 7% | 60% | 51.9% | -2% | 48% | 37.4% | 16% | 56% | 81% (active) | – | – | – | 14% | 84% (active) | 61.9% | 19% | 69% | 54.2% |
| c1cnc2c(Oc3nc(Oc4cccc5cccnc45)nc(Oc4cccc5cccnc45)n3)cccc2c1 | 1% | 91% (active) | 94% (active) | 30% | 90% (active) | 89.9% (active) | 18% | 76% (active) | 94.1% (active) | 5% | 54% | 84.2% (active) | -2% | 92% (active) | 94% (active) | 30% | 94% (active) | 91.2% (active) |
| CCCCCCCCCCCCCCCC1=NCCN1C | 14% | 99% (active) | 99.1% (active) | 9% | 100% (active) | 99.5% (active) | 29% | 99% (active) | 54.9% | – | – | – | 48% | 99% (active) | 99.3% (active) | 16% | 99% (active) | 98.9% (active) |
| O=[N+]([O-])c1cc([N+](=O)[O-])c2ccccc2c1O | 17% | 90% (active) | 75% (active) | 8% | 90% (active) | 65.1% | 7% | 89% (active) | 88.8% (active) | -6% | 48% | 52% | 2% | 87% (active) | 61% | 9% | 92% (active) | 82.3% (active) |
| c1nc(N2CCOCC2)c2[nH]cnc2n1 | 5% | -5% | 22.1% | -1% | -7% | 8.05% | 0% | 4% | 12.2% | -1% | -13% | 36.5% | -2% | 8% | -5.75% | 5% | 5% | 17.4% |
| CN(Cc1cnc2nc(N[Si](C)(C)C)nc(N[Si](C)(C)C)c2n1)c1ccc(C(=O)NC(CCC(=O)O[Si](C)(C)C)C(=O)O[Si](C)(C)C)cc1 (stereo not drawn) | 19% | 89% (active) | 91% (active) | 66% | 97% (active) | 98.3% (active) | 2% | 72% (active) | 64.7% | – | – | – | -4% | 90% (active) | 69.7% | 15% | 81% (active) | 60.6% |
| O=C1CSC(=S)N1c1ccc(I)cc1 | 1% | 34% | 99% (active) | -2% | 11% | 99% (active) | – | – | – | -2% | -8% | 83.8% (active) | -6% | 26% | 99% (active) | 0% | 75% (active) | 98.7% (active) |
| CC(C)c1cc(C(=O)[O-])c(O)c(C(C)C)c1.CC(C)c1cc(C(=O)[O-])c(O)c(C(C)C)c1.CC(C)c1cc(C(=O)[O-])c(O)c(C(C)C)c1.CC(C)c1cc(C(=O)[O-])c(O)c(C(C)C)c1.CC(C)c1cc(C(=O)[O-])c(O)c(C(C)C)c1.CC(C)c1cc(C(=O)[O-])c(O)c(C(C)C)c1.[Cu+2].[Mn+2].[Mn+2] | 40% | 63% | 43.5% | 38% | 57% | 50.5% | 31% | 70% (active) | 44.5% | – | – | – | 37% | 66% | 55% | 39% | 66% | 82.1% (active) |
| O=C1C(Cl)=CC(=NCl)C=C1Cl | 59% | 83% (active) | 89.1% (active) | 53% | 91% (active) | 91% (active) | 27% | 98% (active) | 91.9% (active) | – | – | – | 84% (active) | 95% (active) | 89.8% (active) | 28% | 86% (active) | 89% (active) |
| CC(=O)OC1COC(n2nnc(C#N)c2C#N)C(OC(C)=O)C1OC(C)=O (stereo not drawn) | 4% | 9% | 93.7% (active) | -7% | 2% | 82.4% (active) | 1% | 4% | 94.7% (active) | 3% | 4% | 83% (active) | 1% | 4% | 89.3% (active) | 0% | 27% | 91.8% (active) |
| Cc1cc(Nc2ccc(N=Nc3ccc(O)c4ncccc34)cc2)nc(C)n1 | 1% | 31% | 71.1% (active) | -4% | 21% | 52.5% | -2% | 35% | 47.9% | -41% | 6% | 23% | 5% | 4% | 60.9% | 0% | 37% | 75.5% (active) |
| Cn1c(=O)nc2n(-c3ccc(Cl)cc3)c3cc(Cl)ccc3nc-2c1=O | 7% | 20% | 20.6% | 4% | 9% | 24.1% | – | – | – | 15% | 20% | 16.9% | 17% | 18% | -6.9% | 7% | 20% | 77% (active) |
| CCCN(CCC)c1ccc(/C=C/c2ccnc3ccccc23)cc1 | 9% | 74% (active) | 91.2% (active) | -10% | 88% (active) | 92% (active) | -4% | 82% (active) | 92.7% (active) | -18% | 60% | 58% | -12% | 88% (active) | 92% (active) | -7% | 86% (active) | 89.7% (active) |
| C=CCSc1nc2ccc(N3C(=O)C=CC3=O)cc2s1 | 59% | 99% (active) | 94.7% (active) | 50% | 99% (active) | 98% (active) | 51% | 100% (active) | 97.5% (active) | 24% | 98% (active) | 96.5% (active) | 27% | 99% (active) | 99% (active) | 85% (active) | 97% (active) | 97.8% (active) |
| CCCCCCSc1nn(CCC#N)c(=O)[nH]c1=O | -1% | -36% | 96% (active) | 5% | 36% | 93.5% (active) | 1% | 40% | 91.5% (active) | 13% | 10% | 78.5% (active) | 24% | -6% | 74.8% (active) | 3% | 21% | 96.7% (active) |
| CCCc1nc2ccccc2c(=O)n1/N=C/c1ccccc1O | 4% | -5% | 44.2% | -1% | -1% | 47.9% | 4% | -1% | 72.4% (active) | – | – | – | -2% | -2% | 82.5% (active) | -2% | 2% | 71% (active) |
| O=C(/C=C\c1ccc([N+](=O)[O-])o1)/C=C/c1ccc([N+](=O)[O-])o1 | 36% | 96% (active) | 96.8% (active) | 33% | 98% (active) | 97.1% (active) | 52% | 98% (active) | 95% (active) | – | – | – | 38% | 97% (active) | 94.9% (active) | 91% (active) | 96% (active) | 98.2% (active) |
